Unmarked numbers belong to inactive results. No rule for the calls is given here.

This assay is described as follows: PLAP enzyme activity inhibition – biochemical, colorimetric, counter-screen, dose response (AID 779). The note with it: colorimetric OD read-out. For orientation: Counterscreens check selectivity or assay interference.
A word on the IC50: it is the concentration that gives 50% inhibition. Consider `O=[N+]([O-])/C=C/c1cn(Cc2ccccc2)c2ccccc12`, for which the IC50 was greater than 50 µM.

As to `O=C1CCCC2=C1C(c1ccco1)Nc1ccc3ccccc3c12` (configuration not stated), the IC50 was greater than 50 µM.

As for `CC1Cc2ccccc2N1Cc1nc2cc(C(F)(F)F)ccc2c(=O)[nH]1` (configuration not stated), the IC50 was greater than 50 µM.

`COc1ccc(N2Cc3cccc(C(=O)O)c3C2=O)cc1`: the IC50 is greater than 50 µM.

`CCc1cccc2c(C(=O)CSc3nnc(-c4ccoc4C)n3C)c[nH]c12`: the IC50 is greater than 50 µM.

In the case of `CCCN1C(=O)/C(=C/C=C2\N(CC)c3ccccc3C2(C)C)SC1=S`, the IC50 is greater than 50 µM.

On to `Cc1cc2cc(CNC(=O)c3ccc(S(=O)(=O)N4CCCCC4)cc3)ccc2n1C`, for which the IC50 is greater than 50 µM.

Consider `COc1ccc(OC)c(NC(=O)CSc2nc3ccccc3cc2Cc2ccccc2)c1`, for which the IC50 was greater than 50 µM.

Consider `COc1ccc(-n2c(NC(=O)c3ccc(Br)o3)c(C#N)c3nc4ccccc4nc32)cc1`, for which the IC50 is greater than 50 µM.

On to `Clc1ccccc1CSc1nnc(-c2ccco2)c(-c2ccco2)n1`, for which the IC50 is greater than 50 µM.

`CCn1nc(-c2ccccc2)c2nc3ccccc3nc21`: the IC50 was greater than 50 µM.

In the case of `CCC(C)N1C(=O)/C(=C/c2c(NCCCOC(C)C)nc3c(C)cccn3c2=O)SC1=S` (configuration not stated), the IC50 is greater than 50 µM.

As for `CCOc1ccc(S(=O)(=O)N(CC(=O)N/N=C/c2ccc(-c3ccc([N+](=O)[O-])cc3)o2)c2ccccc2)cc1`, the IC50 was greater than 50 µM.

For `Cc1ccc(CNC(=O)CN2CCC(C(N)=O)CC2)cc1`, the IC50 was greater than 50 µM.

With `CCN(CCCNC(=O)CN(C)S(=O)(=O)c1cccc2nsnc12)c1cccc(C)c1`, the IC50 was greater than 50 µM.

Consider `CCn1c2ccc(Cl)cc2c2nc3ccccc3nc21`, for which the IC50 is greater than 50 µM.

As to `CC(C)C(C(=O)O)N1C(=O)/C(=C/C=C/c2ccco2)SC1=S` (configuration not stated), the IC50 is greater than 50 µM.

`O=C(NCCc1ccccc1)c1ccc2nc(-c3ccco3)c(-c3ccco3)nc2c1`: the IC50 is greater than 50 µM.

`COc1cc(/C=C2\SC(=S)N(Nc3ccccc3)C2=O)cc(OC)c1OC`: the IC50 was greater than 50 µM.

Regarding `O=[N+]([O-])c1ccc(N2N=C(c3ccco3)CC2c2ccccc2)cc1` (configuration not stated), the IC50 was greater than 50 µM.

As for `CCNc1ccc(Br)cc(C(=O)/C=C/c2ccc3c(c2)OCO3)c1=O`, the IC50 was greater than 50 µM.

As for `COc1ccc(/C=c2\sc3nc(-c4ccccc4)c(-c4ccccc4)n3c2=O)cc1OC`, the IC50 is greater than 50 µM.

Turning to `O=C(Nc1cccc2c1CCCC2)c1cc([N+](=O)[O-])ccc1Cl`, the IC50 was greater than 50 µM.

In the case of `Oc1c(C=C2N=c3ccccc3=N2)sc(=S)n1-c1ccc(F)cc1`, the IC50 is greater than 50 µM.

As to `c1ccc(-c2cn3nc(-c4ccccc4)c(-c4ccccc4)nc3n2)cc1`, the IC50 was greater than 50 µM.

For `CCN(CC)CCCN(Cc1cc2cc3c(cc2[nH]c1=O)OCCO3)C(=O)Nc1ccccc1`, the IC50 was greater than 50 µM.

With `C=CCOC(=O)c1cc(-c2ccc(/C=C3\C(=O)NC(=O)C(C#N)=C3C)o2)ccc1Cl`, the IC50 was greater than 50 µM.

For the compound `CCOC(=O)c1c(NC(C)=O)sc2c1CCC(C=O)=C2Sc1ccccc1`, the IC50 was greater than 50 µM.

Consider `COc1cc(C(Nc2ccccn2)c2ccc3ccc(C)nc3c2O)cc(OC)c1O` (configuration not stated), for which the IC50 is greater than 50 µM.

With `CCOC(=O)N1CCN(C(=O)CSc2nnc(-c3c[nH]c4ccccc34)n2CCOC)CC1`, the IC50 was greater than 50 µM.

`CCCCn1nc(-c2ccccc2)c2nc3ccccc3nc21`: the IC50 was greater than 50 µM.

Take `Cn1c(=O)[nH]c(=O)c2c1nc1n2CCN1Cc1ccccc1`: the IC50 is greater than 50 µM.

The record behind these values is PubChem BioAssay AID779 (Sanford-Burnham Center for Chemical Genomics, 2007).
